Source: PubChem
Shown are actives, neighbours in structure and some others; about 8.2% of the full set was active somewhere.
KB-V1 cytotox: qHTS assay for MDR1-selective chemotherapeutics: Primary screen using the drug-selected MDR subline cells KB-V1; KB-V1 MDR cells viability, CellTiter-Glo, 72 h; AID 1347076, 2019; 400,000 tested, 3.4% active; Potency, µM (top dose mostly 46.1 µM), usual class: cytotoxic; also: nearly all actives have a fitted effect of over 60% in size
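Cells of the MDR subline KB-V1 are plated, dosed with compound at multiple concentrations, and incubated 72 h at 37 degrees C; CellTiter-Glo is then added and luminescence read after 10 min.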
MCF10A rerep: A quantitative high throughput screen for small molecules that induce DNA re-replication in MCF 10a normal breast cells | Potency, µM (highest dose often 46.1 µM), most hits filed as activators | 350,000 tested, 2.9% active | MCF 10A DNA re-replication, Hoechst nuclear intensity, 48 h; also: nearly all actives have a fitted effect of over 50% in size
SW480 rerep: A quantitative high throughput screen for small molecules that induce DNA re-replication in SW480 colon adenocarcinoma cells; SW480 DNA re-replication, Hoechst DNA content imaging, 48 h; Potency, µM (series often up to 46.1 µM), hits mostly activators; 340,000 tested, 1.8% active; also: nearly all actives have a fitted effect of over 55% in size
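Image-based DNA-content assay: after two days of treatment, nuclei were labelled with the DNA dye Hoechst and imaged, and hits were compounds raising the count of nuclei showing high fluorescence intensity.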
KB-3-1 cytotox: qHTS assay for MDR1-selective chemotherapeutics: Primary screen using the parental adenocarcinoma cell KB-3-1; 400,000 tested, 1.4% active; Potency, µM (highest dose often 46.1 µM), hits mostly cytotoxic; KB-3-1 viability, CellTiter-Glo ATP luminescence, 72 h; also: nearly all actives have a fitted effect of over 60% in size
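Viability of parental KB-3-1 cells, measured by CellTiter-Glo luminescence, followed a 72 h incubation at 37 °C with pinned compounds in phenol-red-free DMEM containing 10% FBS.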
ELG1 repair inh: qHTS screen for small molecules that inhibit ELG1-dependent DNA repair in human embryonic kidney (HEK293T) cells expressing luciferase-tagged ELG1; AID 504467, 2011; HEK293T ELG1-luciferase reporter, luminescence, 16 h; DNA damage induced by 5-fluorouridine; 330,000 tested, 2.3% active; Potency, µM (top dose mostly 46.1 µM), usual class: inhibitors; also: nearly all actives have a fitted effect of over 55% in size
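Luminescence from the luciferase reporter, measured 30 min after ONE-Glo reagent at room temperature, was the read-out. Beforehand, 2,000 cells per well were exposed for 16 hr at 37 °C to 5-fluorouridine together with compound or vehicle.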
Hits are given with their value; 0 = inactive; ? = inconclusive; - = no result given; [ ] = dose if it differs, or a comment. Calls follow the shape of the dose curve; as a rule, active = well fitted curve in the direction sought with a large enough effect; inconclusive = small, poorly fitted or top-dose-only effect, or another doubt; inactive = no such curve, though single readings can be large; an effect the other way counts as inactive or inconclusive.

SMILES	KB-V1 cytotox	MCF10A rerep	SW480 rerep	KB-3-1 cytotox	ELG1 repair inh
CCN=C1S/C(=C\c2ccc(Sc3ccc(Cl)cc3)o2)C(=O)N1CC	0	?	?	?	0
CC1CCCN(C(C(=O)NC2CCCCC2)c2cc3c(cc2[N+](=O)[O-])OCO3)C1 (centres undefined)	8.2µM	0	0	?	0
CN(C)c1ccc(C(=O)N2CCCC(CCC(=O)N3CCN(c4ccccn4)CC3)C2)cc1 (centres undefined)	-	0	0	-	?
Clc1ccc(-c2nc3cnccn3c2NC2CCCC2)cc1	6.5µM	21µM	23µM	?	0
CCCCn1c(N)c(N(CCOC)C(=O)COC(=O)COc2cccc(C(C)=O)c2)c(=O)[nH]c1=O	0	0	0	0	0
CC(=O)Nc1nc2ccccc2[nH]1	0	0	0	0	0
O=C(NCCN1CCOCC1)c1cccn2c(=O)c3c4c(sc3nc12)CCCC4	-	-	-	-	0
CCCCCCN(CCCCCC)c1ccc(/C=C/c2ccnc3ccccc23)cc1	0	-	-	?	-
Cc1cc(=O)c2c([nH]1)c(C)cc1[nH]c(C)c(C)c12	0	0	9.2µM	?	0
CCNc1nc(NCC)nc(OCCNS(=O)(=O)c2cc(C)ccc2C)n1	0	?	0	0	?
CC(=O)Nc1ccc(S(=O)(=O)NC2=C(N3CCN(C)CC3)C(=O)c3ccccc3C2=O)cc1	0	0	?	0	18µM
O=C(NNc1nc(=O)c2cccnc2s1)c1ccccc1O	0	0	0.92µM	?	15µM
Cc1cccc2cc3c(NC(=O)c4ccccn4)nn(C)c3nc12	0	8.2µM	?	0	0
COc1ccc(NC(=O)C2(C)Cc3c(-c4ccc(N(C)C)cc4)ccnc3O2)cc1OC (centres undefined)	0	-	-	0	-
COc1ccccc1CN1CCNC(=O)C1CC(=O)N(C)C1CCOCC1 (centres undefined)	0	-	-	0	-
COc1ccc(N2CCN(C3CCCN(Cc4cccc(C(C)=O)c4)C3)CC2)cc1 (centres undefined)	0	23µM	0	0	0
CC(C)n1c(CN2CCN(C(=O)c3ccco3)CC2)nc2c1c(=O)n(C)c(=O)n2C	0	0	0	0	0
CCC(=O)Nc1ccc2c(c1)OC[C@@H](C)NC[C@@H](C)[C@@H](OC)CN(C)C2=O	0	-	-	0	-
CCOC(=O)c1c(-c2ccc(OC)cc2)nc2nonc2c1N	13µM	0	0	?	0
CC(=O)N1N=C(c2cccc(NS(C)(=O)=O)c2)CC1c1cccs1 (centres undefined)	0	0	0	0	0
c1nc(N2CCOCC2)c2c3c(sc2n1)CCCC3	?	0	0	0	?
Cc1ccc(NC(=O)Nc2nnc(N(C)C3CCCCC3)s2)c(Cl)c1	0	-	-	0	-
O=C(CSc1nnc(-c2cccnc2)n1Cc1ccco1)N1c2ccccc2Sc2ccccc21	6.51µM	0	0	0	?
CCCCCn1ccc(=O)c2c(C(F)(F)F)nccc21	?	0	0	0	5.8µM
Cc1ccc(S(=O)(=O)N2CCCOC2CNC(=O)C(=O)NCCc2c[nH]c3ccccc23)cc1 (centres undefined)	0	0	0	0	23µM
SMILES	KB-V1 cytotox	MCF10A rerep	SW480 rerep	KB-3-1 cytotox	ELG1 repair inh
COc1cccc2c1C(=O)c1c(O)c3c(c(O)c1C2=O)C[C@](O)(C(=O)CO)C[C@@H]3O[C@H]1C[C@H](N)[C@@H](O)[C@H](C)O1	-	0	0	-	-
COc1cc(Cl)cc(/C=N\NC(=O)c2ccc3c(c2)OCO3)c1O	?	-	-	0	-
Fc1ccc(N2N=C(c3cccs3)CC2c2ccccc2)cc1 (centres undefined)	0	2.59µM	5.8µM	0	?
COc1ccc(CNC(=O)c2nn(C)c3c2CS(=O)(=O)c2ccccc2-3)cc1	0	0	0	0	0
Cc1ccc2onc(CNC(=O)Nc3ccccc3C#N)c2c1	0	-	-	0	-
O=C(Nc1nc(-c2ccccc2)ns1)c1ccc(Cl)cc1	0	-	-	0	-
Cc1ccc2c(CN3CCN(c4ccccc4F)CC3)cc(=O)oc2c1	0	-	-	0	-
Cc1ccc(C)c(S(=O)(=O)n2nc(C)c(S(=O)(=O)N3CCCCCC3)c2C)c1	?	-	-	0	-
CCCC(NC(=O)C(C)N1CCN(S(=O)(=O)c2ccccc2)CC1)c1ccccc1 (centres undefined)	7.31µM	0	0	0	0
CC(C)Oc1ccc(CNC(=O)c2cnc3sc(N4CCCCC4)nn3c2=O)cc1	?	-	-	0	-
O=C(CCCN1C(=O)/C(=C\c2cccc(Br)c2)SC1=S)Nc1cccnc1	0	8.2µM	0	0	?
Cc1ccccc1NS(=O)(=O)c1cc(C(=O)Nc2cccc([N+](=O)[O-])c2)ccc1C	12µM	?	0	?	?
COCCCNc1cc(C)nc2ccccc12	0	0	0[9.22 µM]	0	0
COc1cccc(C(C)(O)c2nc(-c3ccc(S(C)(=O)=O)cc3)cs2)c1 (centres undefined)	16µM	-	-	18µM	-
NS(=O)(=O)c1ccc(NS(=O)(=O)c2ccc(NC(=S)Nc3ccccc3)cc2)cc1	0	0	0	0	0
Fc1ccc2nc(Nc3nc4c(F)cccc4s3)sc2c1	?	?	-	0	?
Cc1ccc(S(=O)(=O)c2nc(Nc3ccccc3C#N)sc2Cl)cc1	0	0	0	0	0
CCc1nc(Nc2ccncc2)c2oc3ccccc3c2n1	0	?	18µM	8.2µM	?
Cc1ccc(CNC(=O)C2CCN(S(=O)(=O)c3ccc(F)cc3)CC2)cc1	0	-	-	0	-
CCOC(CN=c1nc(N(C)C)ss1)OCC	?	?	?	0	-
Cc1cc(NC(=O)CSCC(=O)Nc2nc3ccccc3[nH]2)no1	0	0	0	0	0
CN(C)S(=O)(=O)c1cccc(COc2ncnc3c(Cl)cc(Cl)cc23)c1	0	0	0	0	18.3µM
CCOC(=O)N/N=C/c1c(C)nn(-c2cccc(C(F)(F)F)c2)c1Cl	2.6µM	2.6µM	5.8µM	2.1µM	18µM
CC1CN(S(=O)(=O)c2cccc(C(=O)N(Cc3nnc(-c4ccccc4Cl)o3)C3CC3)c2)CC(C)O1 (centres undefined)	0	0	0	0	5.8µM
CCOC(=O)c1ccc2ncc(C(=O)OCC)c(Nc3ccc(N4CCOCC4)cc3)c2c1	0	0	?	0	10µM
O=C(O)CCn1cc(-c2ccc(F)cc2)nc1-c1ccncc1	0	0	0	0	0
Cc1ccc(-c2nc(Nc3ccc(N4CCOCC4)cc3)c3ccccc3n2)cc1	0	?	0	0	23.1µM
CC(NC(=O)/C(=C/c1ccc(OC(F)F)cc1)c1ccccc1)c1ccccc1 (centres undefined)	6.5µM	?	0	?	0
